# TLR9-MyD88 inh = blocks human TLR9 binding to MyD88 | Q9NR96+Q99836 | CHO BLA complementation TLR9-MyD88, CCF4 FRET ratio | inhibition, % at 4.98 µM | 340,000 tested, 0.21% active | AID 504734;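 active means inhibition above the mean over all tested compounds plus 3 SD, cut at about 21% in these data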;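 further: 0% = DMSO only wells and 100% = clavulanate BLA inhibitor control wells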
# ABHD5 PLIN5 PPI = ABHD5-PLIN5 protein interaction inhibition. Split G. princeps luciferase complementation, luminescence, 4 h. inhibition, % at 4 µM. Q00G26+Q8WTS1. 360,000 tested, 0.78% active;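 active means inhibition above the mean inhibition across every tested compound plus 3 SD, cut at about 22% in these data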;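 further: 0% = DMSO only wells and the 100% control is not disclosed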
# rCAG binder = molecules binding r(CAG) RNA repeats | r(CAG) RNA repeat, TO-PRO-1 dye displacement fluorescence | inhibition, % at 3 µM | 370,000 tested, 1.3% active | AID 651821;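 active means inhibition above the plate cutoff, the mean of all test compounds on that plate plus 3 SD, cut at about 35% in these data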;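 further: 0% = DMSO alone and 100% = 100 µM mitoxantrone as full dye displacement; higher means more dye released from RNA so lower well fluorescence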
# NOD2-RIPK2 inh = NOD2-RIPK2 protein interaction inhibition; 360,000 tested, 0.38% active; CHO BLA complementation NOD2-RIPK2, CCF4 ratio; inhibition, % at 4.98 µM; in the data active means inhibition above about 21%;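 further: 0% = vehicle only and 100% = reference blocker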
# TLR4 MyD88 comp = blocks binding of human TLR4 to MyD88 | 200,000 tested, 0.18% active | inhibition, % at 8.4 µM | O00206+Q99836 | HeLa CL3-4 TLR4/MyD88 BLA complementation, FRET ratio; in the data active means inhibition above about 25%;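 further: 0% = vehicle and 100% = reference inhibitor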
# PRMT1 inh = blocks human protein arginine methyltransferase 1; recombinant PRMT1, activity-based probe fluorescence polarization; inhibition, % at 2.79 µM; 370,000 tested, 1.3% active; AID 652257;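 active means inhibition above about 21% made by adding two undisclosed values, limit read from the data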
# ABHD5 PLIN5 conf = confirmation of human ABHD5-PLIN5 interaction inhibitors. inhibition, % at 4 µM. shares compounds with ABHD5 PLIN5 PPI. 2,200 tested, 67% active. biochemical ABHD5-PLIN5 interaction, luminescence. AID 651612; in the data active means inhibition above about 23%;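 further: 0% = DMSO vehicle wells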
# HNF4 split-luc = active in HNF4 split-luciferase counter-screen for ABHD5-PLIN5 inhibitors; shares compounds with ABHD5 PLIN5 PPI; HNF4 dimerization, luminescence, biochemical; inhibition, % at 4 µM; 2,200 tested, 77% active;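 active means mean inhibition across replicate wells exceeding the computed hit threshold, cut at about 13% in these data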;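 further: light from luciferase halves that rejoin when HNF4 fusion proteins dimerize; 0% = DMSO only wells and the 100% control is not given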
# The depositor's hits bear a star; x = no result given. Compounds with a hit are over-represented: about 3.3% of the library has one in this group of screens.
SMILES,TLR9-MyD88 inh,ABHD5 PLIN5 PPI,rCAG binder,NOD2-RIPK2 inh,TLR4 MyD88 comp,PRMT1 inh,ABHD5 PLIN5 conf,HNF4 split-luc
O=C1NC(=S)SC1=Cc1ccc2c(c1)OCO2,-2,-1,1,-6,x,0,x,x
CCN(CC)CCCN1C(=O)C2=C(C1=O)C1N(C)c3ccccc3[C@@]13C[C@@H](CO)N(C(=O)CCC(=O)OC)C3=N2 (some centres not stated),x,x,2,x,x,-2,x,x
C=CC[C@H](CC(=O)N(CCO)Cc1ccccc1)C(=O)N[C@H](COC(=O)[C@@H](CC=C)CC(=O)OC(C)(C)C)c1ccccc1,1,0,-7,-6,x,0,x,x
Cc1cccc(CSC(=N)N)c1,5,4,2,-8,-16,-3,x,x
CCOC(=O)N=S(N)(=O)c1ccccc1 (configuration not stated),-2,-3,0,-12,11,1,x,x
CC(C)(C)S(=O)N1Cc2cc(C(=O)N[C@@H]3CCN(Cc4ccccc4)C3)nc(-c3cccc(-c4cc5ccccc5o4)c3)c2[C@@H]1CCO (some centres not stated),x,26*,13,-4,x,-5,12,0
O=C1c2ccccc2NC(c2ccc(-c3ccc(F)cc3)o2)N1O (configuration not stated),-7,38*,9,-10,x,7,14,13*
CC1CCC/C=C/C(=O)c2c(O)cc(O)cc2CC(=O)O1 (configuration not stated),-3,32*,13,13,x,4,54*,70*
C=CCC1(C)C(=O)N(c2ccccc2)c2ccccc21 (configuration not stated),2,32*,-4,-10,-16,0,5,4
CC1(C)CC(=O)C(C(C2=C(O)CC(C)(C)CC2=O)c2ccc(Br)s2)C(=O)C1 (configuration not stated),3,67*,4,-5,17,21,91*,97*
O=[N+]([O-])c1ccc(-[n+]2ccc3ccccc3c2)c([N+](=O)[O-])c1,4,29*,5,1,x,5,62*,58*
CCOc1ccc(S(=O)(=O)N(CC(=O)NCc2cccnc2)c2ccc(F)cc2)cc1,8,40*,0,0,x,0,1,-5
COc1ccc(NS(=O)(=O)c2ccc(C)c(C(=O)NCCCN3CCCC3=O)c2)cc1,11,23*,8,-6,x,0,4,3
O=c1[nH]c(CS(=O)(=O)c2ccccc2)nc2ccccc12,1,6,-1,-6,5,3,x,x
CCOc1ccc(CN2CCN(Cc3[nH]c4ccccc4c3C)CC2CCO)cc1 (configuration not stated),-11,-2,-8,-6,5,-2,x,x
CN(C)c1ccc(Cc2cc3c(O)ccc(O)c3cc(Cc3ccc(N(C)C)cc3)c2=O)cc1,5,87*,76*,2,x,79*,95*,47*
O=C(CC(=O)c1ccccc1)Nc1cccnc1Cl,-11,27*,4,-8,-3,7,13,18*
O=C(N/N=C/c1ccccc1F)c1cc2c(ccc3ccccc32)o1,-8,7,6,-12,x,-5,x,x
CC(C)(C)NC(=O)/C(=C/c1ccco1)c1ccccc1,-3,9,3,3,-10,4,x,x
O=C(Nc1nccs1)c1ccc2ccccc2n1,-4,4,1,-5,x,3,x,x
CCOc1ccc(S(=O)(=O)N2CN3CCN(C3)C2)cc1,-1,-3,-5,4,x,0,x,x
COc1ccccc1NC(=O)CC1C(=O)NCCN1C(=O)Nc1ccc(Cl)c(Cl)c1 (configuration not stated),6,24*,16,5,-10,1,13,6
COC(=O)c1cc(=O)n(CCc2ccc(OC)cc2)c(=Nc2ccc(F)c(Cl)c2)s1,-5,13,3,0,-13,6,x,x
CCN(CC)CCOC(=O)/C=C/c1ccccc1,0,-4,-2,-7,x,-4,x,x
COC(=O)c1ccc2nc(-c3ccco3)c(Cc3ccccc3)n2c1,x,67*,25,4,x,24*,57*,83*
SMILES,TLR9-MyD88 inh,ABHD5 PLIN5 PPI,rCAG binder,NOD2-RIPK2 inh,TLR4 MyD88 comp,PRMT1 inh,ABHD5 PLIN5 conf,HNF4 split-luc
CC1(C)CC(=O)C(=Cc2cn(CCC#N)nc2-c2ccc(F)cc2)C(=O)C1,-1,23*,-1,-3,-4,-1,45*,38*
Cn1c(=O)c2[nH]c(N=NNc3ccccc3F)nc2n(C)c1=O,-2,24*,5,4,x,0,9,14*
CCOC(=O)c1ccc(N=c2sc(C(=O)OC)cc(=O)n2CCCN2CCOCC2)cc1,0,42*,2,-6,-10,6,45*,42*
O=C(CN1C(=O)S/C(=C\C=C\c2ccccc2)C1=O)Nc1ccc(O)cc1,-7,30*,19,1,-2,2,12,3
CN1/C(=C/c2cccc[n+]2CCO)Sc2ccccc21,-1,-3,-4,-5,x,6,x,x
CCOC(=O)C1=C(C)N(c2ccc(OC)cc2)C(=O)/C1=C\c1cccs1,5,-5,3,-8,-6,1,x,x
COc1ccc(/C=C2\CCC/C(=C\c3ccc(OC)c(OC)c3OC)C2=O)c(OC)c1OC,-2,38*,-4,-11,x,7,10,16*
COc1ccc(CN2C(=O)C(CC(=O)NCCc3ccccn3)CC(C(=O)N3CCCCCC3)=C2C)cc1 (configuration not stated),x,-16,1,-8,x,-4,x,x
O=c1[nH]c(/C=C/c2ccccc2)c([N+](=O)[O-])c(=O)[nH]1,3,27*,3,-14,x,5,73*,62*
Cc1cccc2cc(/C=C/C(=O)c3ccco3)c(Cl)nc12,x,42*,7,-3,x,6,73*,63*
Cc1scc(C(=O)NCc2ccco2)c1-c1ccccc1,4,28*,10,-7,7,5,23*,22*
